Measurements reported in the supplement of paper PMC6555819.

Legend:
Assay in all cases: PBM binding z-score (relative to random genomic background probes); higher = stronger binding; sequences stand for … in GC…GCGATTGACAGCGTAGAATGAAGG
[1] = test system: RARb homodimer (NR concentration 270 nM)
Summary of the method: (§1)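 Ligand-free nuclear receptor dimers were applied to custom Agilent 4×180K protein-binding microarrays whose double-stranded probes carried direct-repeat seeds, single-nucleotide variants, half-site ablations and random human genomic background sequences in 34-nt variable regions. Incubation lasted 1 h. Binding z-scores were computed against the random background probes from regression-normalized fluorescence.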

[2] = test system: RARg:RXRa (NR concentration 270 nM, RXRa partner concentration 90 nM)
Summary of the method: as §1

[3] = test system: RARg homodimer (NR concentration 270 nM)
Summary of the method: as §1

[4] = test system: RXRa DBDmut IVT, anti-RXR (DBD mutation: RXRa K156A/R161A, NR concentration 90 nM)
Summary of the method: as §1

[5] = test system: RXRa homodimer (NR concentration 180 nM)
Summary of the method: as §1

[6] = test system: THRa:RXRa (NR concentration 90 nM, RXRa partner concentration 90 nM)
Summary of the method: as §1

[7] = test system: THRa homodimer (NR concentration 90 nM)
Summary of the method: as §1

[8] = test system: VDR homodimer (NR concentration 270 nM)
Summary of the method: as §1

Sequence	PBM binding z-score [1]	PBM binding z-score [2]	PBM binding z-score [3]	PBM binding z-score [4]	PBM binding z-score [5]	PBM binding z-score [6]	PBM binding z-score [7]	PBM binding z-score [8]
AGTCAACGTTCATCTAGGTAACGTAAGATATGCT	-0.148	0.363	0.744	-0.0413	0.0603	0.649	-0.132	-0.282
TCTCGGAGGACACGAAAGGTCAGAGCACGACATC	4.5	5.01	5.15	1.04	4.09	3.67	1.29	1.49
CAAACTAGGTCATTGACAGGACAGTGAATAGTAA	2.83	4.74	4.67	2.28	2.89	2.91	1.01	1.51
CCTAGTTGGTCAAGGACACACACGCTATAGGTAC	1.47	1.19	1.81	0.547	0.578	2.95	2.82	1.33
ACTATTAGTTGACTTAGGGCAACTGATACGACGC	0.726	0.872	1.07	0.417	0.497	1.31	0.235	0.0906
ACTATTAGTTGAGAGGAGGGCAACCGATAGGTTG	1.1	0.586	0.81	0.0671	0.396	1.32	-0.435	0.461
CAAACTAGGTCACGAAAGGTCAAAGGCGAATGAC	5.95	8.09	8.64	1.99	8.7	5.15	2.55	3.38
ATCGAAAGGTCGATGGTGAGTATACCCACCCGAA	1.45	3.25	3.01	0.438	3.21	1.26	-0.577	0.213
TCTCGGAGGACCCGAAGGTCAGAGCTTTCCAGAG	2.83	2.16	1.76	-0.207	1.82	1.62	-0.184	-0.145
CAAACTAGGTCAAGGGTCAAAGTCGAGCCAACCA	4.7	7.41	6.13	2.47	8.6	4.36	1.45	3.15
GCTAGTTGGTCAGTAAAAGGTCATACACCGGTCG	4.93	4.81	3.6	0.515	4.8	3.39	1.35	2.09
CTCGAAAGGTCGGTTGAGGTGAGTACACGGATAA	2.53	2.89	2.79	0.908	2.34	5.21	1.47	1.71
ACTAGCAGGCCAAGGGTCACTCAAGATTAGTCCG	3.86	4.17	3.74	0.678	3.93	2.65	0.199	1.29
ACTATTAGTTGAGACGAGGTCAACCGATAGGTTG	4.05	3.81	3.37	1.57	4.82	4.73	3.82	3.21
GGGACGAGGGCATTCGAGTTGATAGCATGGCGAT	1.01	1.19	1.58	2.93	0.775	3.52	-0.0645	3.06
GGAACGAGCGCAAGTTGATAGCAGAGTTTGATGG	-0.846	-0.499	-0.47	0.0943	-0.499	-1.01	-0.971	-0.311
CCTAGCAGGCCAGGGTTACTCAAGCATTTCGCTT	0.0028	-0.0642	-0.141	-0.596	0.113	0.382	-0.445	-0.788
CCTCACGGGTCACGAGGTTATAGCACGACGAGCG	3.79	5.79	5.33	1.43	6.4	3.36	1.24	2.22
AGAATGAGTTTATACGTAGATCAGGGAAGAAAGT	-0.157	0.14	0.357	3.89	-0.175	-0.0164	-0.368	3.35
ATCTCTAGGTAACCAGGTTCAGTGAATGCCGAAC	0.891	0.484	0.267	0.664	0.776	1.33	0.822	2.53
CCAGACAGGTGAGAAGGTAACTTAGCCTCGATTA	0.632	0.486	0.577	-0.104	0.246	0.524	0.316	0.118
GCGACTGGGGCATCAGCAGGTTACCATAACTTAA	0.856	0.955	0.455	-0.108	0.462	1.09	-0.0496	-0.398
ATCTCTAGGTAAGACTCAGTTCAGTCAAGAACGC	0.982	0.387	0.453	0.696	0.195	1.18	0.902	1.48
TCAGACAGCTGAAGGTAACTCAGGTACGCAGTCG	-0.661	-0.115	-0.24	0.764	0.413	1.05	-0.685	-0.186
TAGCCTAGGTCAGATCAGGCCAGTATACGCTATA	2.07	2.81	3.44	-0.202	1.41	4.36	0.219	-0.305
CCTACTGGGCCATCAGGTCAATGATATCAACGTT	2.67	2.1	2.2	-0.0866	1.31	3.17	2.24	0.718
TCAGACAGGTGAAGGTCACTCAGGTACGCAGTCG	4.11	3.63	4.11	1.7	3.51	3.79	1.43	2.39
AATACAGGGTCACTAGGCCAGCGTAGGTACGAAT	3.58	5.12	4.78	2.81	5.29	3.48	1.43	2.28
GCGACTGGGGCTAAGCAGGTTACCATAAGGTTGG	0.946	0.126	0.179	-0.481	-0.00806	1.12	0.145	-0.2
